# Data from ChEMBL document CHEMBL4513216, “Probing the Open Global Health Chemical Diversity Library for Multistage-Active Starting Points for Next-Generation Antimalarials” (ACS Infect Dis, 2020).
# Screen size: about 69,000 compounds; about 8,600 (12%) showed an effect of 50% or more. The full list was thinned out, with strong results kept by preference.
# System: Plasmodium berghei
# Test: Screen against P. berghei liver stage (PbLuc), transformed with Luciferase, at 10uM
# Format: functional, HepG2
# Conditions: tested at 10 uM
row,Compound,INHIBITION
1,Cc1nnc(C(NS(=O)(=O)c2cc(C)c(F)cc2F)C(C)C)[nH]1 (configuration not stated),38.9%
2,CC(C)C(=O)N1CCC2(CC1)NC(=O)c1ccccc12,39.3%
3,Fc1cnc(N2C[C@@H]3C[C@@H](c4nc(C5CC5)cs4)O[C@@H]3C2)nc1,62.3%
4,CC(C)c1nc(S(=O)(=O)N(C)c2ccc(F)cc2)c[nH]1,54.8%
5,Cc1csc(C(C)(C)NCc2ncc(-c3ccccc3)o2)n1,-20.3%
6,Cc1cc(C)n(CC2CN(c3ncnc4[nH]ccc34)CCO2)n1 (configuration not stated),-21.7%
7,CN(C)C(=O)N1CCC2(CC1)CNc1ccc(F)cc12,49.1%
8,Cn1cc(C(=O)N2CCCC(c3ncc[nH]3)C2)cn1 (configuration not stated),-24.9%
9,CCOCc1ncn2c1CN(C(=O)c1ccoc1)CC2,39.2%
10,Cc1nc(C2CCCN2C(=O)Cn2cncn2)no1 (configuration not stated),-14%
11,c1ccc(Cc2noc(-c3ccc(NCC4COCCO4)nc3)n2)cc1 (configuration not stated),12.02%
12,CN(Cc1ccsc1)C(=O)CN1CCCC1Cn1cccn1 (configuration not stated),63.9%
13,CC(=O)Nc1ncc(S(=O)(=O)N2CCCC(C)C2)s1 (configuration not stated),40.2%
14,CC(Nc1nccc(CCC(F)(F)F)n1)c1nc(-c2ccncc2)no1 (configuration not stated),50.4%
15,COCC(=O)Nc1cc(S(=O)(=O)C(F)(F)F)ccc1OC,33.7%
16,CCc1ncc2c(n1)CN(C(=O)c1c(C)[nH]c3c1C(=O)CCC3)C2,61%
17,CCN(CC1COc2ccccc2O1)C(=O)NCCCn1cncn1 (configuration not stated),10.17%
18,COc1ncc(CN(CCN(C)C)Cc2ccc(C)s2)cn1,63.8%
19,Cc1cc(CN(C)C(=O)NCc2ccco2)no1,14.1%
20,O=C(CCn1c(C(F)F)cc2cccnc21)NC1CCCCC1,14.7%
21,Cc1noc(C)c1C(=O)N1CCCC(c2c(C)c(=O)nc3n2CCC3)C1 (configuration not stated),55.6%
22,Fc1ccccc1CN1CCC[C@@H](Cn2nnc(-c3cccs3)n2)C1,22.62%
23,O=C(CCn1ccnc1)N1CC[C@H](Oc2cccc(F)c2)[C@@H](O)CC1,7.3%

row,Compound,INHIBITION
1,CS(=O)(=O)N[C@@H]1CN(Cc2ccccc2)C[C@@H]2CCCO[C@@H]21,-57.7%
2,CS(=O)(=O)N1CCc2ccc(=O)n(CCN3CCCC3)c2CC1,46.4%
3,CCc1nc(C2CCCN2C(=O)CCc2cscn2)no1 (configuration not stated),18.2%
4,CCS(=O)(=O)N1CCCC(n2nnn(-c3ccccc3)c2=O)C1 (configuration not stated),-8.5455%
5,Oc1cc(CN2CCC(O)(Cn3ccnc3)CC2)nc2c(Cl)cccc12,27.6%
6,O=C1NC(C(=O)NCc2cccnc2Oc2ccc(F)cc2F)CO1 (configuration not stated),9.52%
7,CN(C)[C@@H]1CCN(c2ncc(F)cn2)[C@H]1Cc1ccccc1,-101%
8,CC(Cn1ccnc1)NC(=O)N(C)Cc1ccc2c(c1)OCCO2 (configuration not stated),36.1%
9,Cc1cnccc1-c1cnn(CCNC(=O)c2cccnc2)c1C1CC1,16.5%
10,Cn1nc(Br)c2c(NCCN)ncnc21,15.7%
11,O=c1[nH]c(NCCO)nc2c1C1(CCCCC1)Cc1ccccc1-2,66.5%
12,CC(C)N1CCC(c2nccnc2Nc2ncccn2)CC1,42.4%
13,Cc1cccc(C(Nc2nccc(C)n2)C2CC2)n1 (configuration not stated),6.66%
14,CCN(CC(=O)NC)C(=O)Cc1csc(C(C)C)n1,62.4%
15,Cc1nccn1-c1ccc(NC(=O)C2CCCN2Cc2ccoc2)cc1 (configuration not stated),54.4%
16,CC(C)S(=O)(=O)C(C)C(=O)NCc1ccccc1OCc1ccccc1 (configuration not stated),42.5%
17,CSc1nc(N)c2c(n1)N=C1COC(=O)C1C2c1cccc(Cl)c1 (configuration not stated),15.9%
18,CN(C)c1ccc(C(=O)N2CCCC2c2noc(C3CC3)n2)nn1 (configuration not stated),3.263%
19,O=C(O)C1CN(c2cncc(Cc3ccccc3)n2)C1,8.35%
20,Cc1sc2c(C3CCCN(C(C)C)C3)nc(C)n2c1C (configuration not stated),-12.9%
21,FC(F)C(F)(F)COCc1ncnn1-c1ccc2c(c1)OCO2,-98.6%
22,CC(=O)N1C[C@H]2CC[C@@H](C1)N(S(=O)(=O)c1ccc(F)cc1Cl)C2,-10.2%
23,CCCNC(=O)C(C)n1nc(-c2ccc(C)o2)cc(N)c1=O (configuration not stated),31.6%

row,Compound,INHIBITION
1,CN(C)c1nc2c(c(N3CCC(O)CC3)n1)CN(CC1CCNC1)CC2 (configuration not stated),18.5%
2,Cc1cccc(CN2C(=O)CC[C@@H]3[C@H]2CCN3Cc2ccc(C)s2)n1,33.5%
3,CCCc1noc(C2CCN(C(=O)CCn3nc(C)cc3C)CC2)n1,36.6%
4,CC(C)COCC(NC(=O)c1ccccn1)c1ccco1 (configuration not stated),8.25%
5,O=C(c1cnccn1)N1CCC(Cc2cnc3[nH]ccc3c2)CC1,17.1%
6,Cc1cnc(N2CCCC3(CCN(Cc4csc(C)n4)C3=O)C2)nc1 (configuration not stated),-49.8%
7,Cc1nc2cc(F)ccc2cc1C(=O)N1CCN(CC(C)O)CC1 (configuration not stated),-11.5%
8,CS(=O)(=O)Cc1nc(CN2CC=C(c3ccccc3)CC2)cs1,27.6%
9,CC(C)n1cc(C(=O)NCCCn2ccnc2)c2n[nH]c(=O)c-2c1,-7.57%
10,COc1ccc(OC2CCN(C(=O)C3CCCN(C)C3)CC2)cc1 (configuration not stated),67.5%
11,CN1CCN(C2CCN(CCOc3cccc(Cl)c3)CC2)C1=O,51.1%
12,Nc1cc(-c2cc[nH]n2)nc(N2CCCC2)n1,20.5%
13,CS(=O)(=O)c1ccccc1N[C@@H]1c2ccccc2C[C@@H]1O,67.5%
14,Cc1nc(C)n(CC2CN(Cc3cccnc3)Cc3nccn3C2)n1 (configuration not stated),25.1%
15,O=C(CC1CC1)N[C@@H]1CN(Cc2ccco2)C[C@@H]2CCCO[C@@H]21,-2.17%
16,c1cnc2c(c1)cc([C@@H]1CCCO1)n2CCN1CCOCC1,0.301%
17,Cc1nc(C2CCCN(C(=O)c3ccc(Cl)cn3)C2)no1 (configuration not stated),-2.53%
18,CCCc1nnc(NCCc2noc(C3CCC3)n2)o1,12.7%
19,CNC(=O)CN1CCC2(CC1)C[C@@H](O)[C@H](c1ccccc1)NC2=O,44.8%
20,CN(C)C(=O)C1CN(Cc2ccccn2)CCN(S(C)(=O)=O)C1 (configuration not stated),89.3%
21,Cc1ccc(CN2C[C@@H]3CN(c4ncccn4)C[C@@H]3C2)cc1,40.8%
22,c1ccc(C2CN(C3CC3)CC3(CCN(Cc4cscn4)CC3)C2)cc1 (configuration not stated),70.1%
23,CC(NC(=O)c1cccs1)(C(N)=O)c1cccc(C(F)(F)F)c1 (configuration not stated),62%

row,Compound,INHIBITION
1,CCNc1ncc(C(=O)NC(c2ccccc2)c2ccco2)cn1 (configuration not stated),33.4%
2,O=C(Cc1csc(-c2ccco2)n1)N1CCN(c2ccccc2O)CC1,-44.3%
3,CCCNC(=O)C1CCN(Cc2csc(CC)n2)CC1,15.3%
4,O=C(CCc1ccccc1)NCC1CCN(Cc2cccs2)CC1,51.9%
5,COc1ccccc1C(N)CC(C)C (configuration not stated),48.3%
6,CC(C)[C@H]1COC(=O)N1CC(=O)N(C)CCCn1cccn1,42.1%
7,Cc1c(C(=O)NCC(C)C)nnn1-c1cccc2c1CCN(CCO)C2,45.7%
8,CCC(CC)c1cc(CNC(=O)N2CCCC(c3ncc[nH]3)C2)on1 (configuration not stated),-1.79%
9,CC(C)N1CCc2[nH]nc(C(=O)N3CCOCC3)c2C1,-1.12%
10,CCN(CC)C(=O)CCNC(=O)N(C)Cc1ccc(SC)c(OC)c1,8.97%
11,CCS(=O)(=O)N1CCC2(CN(c3ccsc3)C(=O)CN2C)C1 (configuration not stated),1.9%
12,CN1CCCN(C(=O)NCCOc2ccc3c(c2)OCO3)CC1,33.3%
13,CCN(CCO)C(=O)C1CCC(=O)N(CCc2cccc(F)c2)C1 (configuration not stated),43.7%
14,CC(C)(C)OC(=O)N[C@H]1CCN(c2cncc(Br)c2)C1,22%
15,Cc1ncc(CN(C)CCO)c2cc(C(=O)c3ccc(Br)cc3)oc12,36.8%
16,CC(NC(=O)NCCCn1cncn1)c1ccncc1 (configuration not stated),33%
17,CN(C)CCO[C@H]1C[C@@H](O)C12CCN(c1nccc3ccccc13)CC2,-3.58%
18,CCSc1ncc(CN2CCN(c3ncc(C)c(N)n3)CC2)cn1,-37.7%
19,Cc1cccnc1CC(C)Nc1nc(N)nc2c1CCNC2 (configuration not stated),65.7%
20,c1ccc(CN2CCCn3nnc(COc4ccccn4)c3C2)nc1,24.9%
21,COCCN1CCN(c2ncnc3nc(C)cc(C)c23)CC1,-14.1%
22,CC(C)c1noc(-c2ccc(NCC3CCCOC3)nc2)n1 (configuration not stated),-118%
23,CC(C)n1nnc(CC(=O)NCC2(c3cccc(F)c3)CCCC2)n1,26.7%

row,Compound,INHIBITION
1,c1ccc(C(CNc2ncccn2)N2CCOCC2)nc1 (configuration not stated),3.48%
2,O=C(c1cc(C2CCCCC2)no1)N1C[C@H]2CC(O)C[C@H]2C1 (some centres not stated),-15.1%
3,CC(C)N1c2sc(-c3ccccc3)nc2CC1C(=O)NC1CCCC1 (configuration not stated),57.1%
4,CC(C)C(=O)N(C)Cc1nc(N2CCCC2)ncc1-c1ccncc1,11.235%
5,OCCN1CCC2(CC1)CC(NCc1ccccn1)c1ccccc1O2 (configuration not stated),33%
6,Cc1cccc(S(=O)(=O)N2CSCC2C(=O)NCC2CC2)c1 (configuration not stated),-14.3%
7,Cc1nc(C)c(C(=O)N2CCCC(c3cnccn3)C2)s1 (configuration not stated),11.1%
8,O=C(NCc1cc2ccccc2s1)c1cc(CN2CCCC(O)C2)on1 (configuration not stated),50.8%
9,O=C(O)c1ccc(N2CCC(Oc3cccc(F)c3)CC2)nc1,32.2%
10,CN(CCS(=O)(=O)c1cc(Cl)ccc1Cl)CC(=O)Nc1ccc(F)cc1,-8.22%
11,Cc1ncc(-c2ccncc2)c(C2CCN(C(=O)c3ccno3)CC2)n1,24.05%
12,O=C(Cc1ccccc1F)N1CCN(C(=O)c2cccc(F)c2)CC1,27.6%
13,Cn1c(CN2CCOCC2)cc(=O)c(O)c1CN1CCCCC1,30.2%
14,CNC(=O)c1cc2c(nc1NCC1CC1)CCN(c1ncccn1)CC2,-17.1%
15,Cc1nc(C)n(CC2CCCN2CCc2ccncc2)n1 (configuration not stated),-21.985%
16,Cc1n[nH]c(C2CN(C(=O)COCC(F)(F)F)CCO2)n1 (configuration not stated),32.2%
17,Cc1ccc(S(=O)(=O)NC(=O)c2cccc3c2OCCO3)c(C)c1,23.7%
18,CN1CCN(C[C@H]2OC[C@@H]3CCN(C(=O)c4cnccn4)C[C@@H]32)CC1,31.4%
19,COc1cccc(-c2nc3c([nH]2)CCNC3)c1F,61%
20,CCNC(=O)[C@@H]1C[C@@H](N)CN1C(=O)C1(c2ccc(OC)cc2)CCCC1,9.55%
